# Screens from PubChem BioAssay.
# Rows were chosen to be rich in hits. Some 1.3% of all compounds tested hit in one or more screens of this group.
# Integrin act MD – activates integrin-mediated alleviation for muscular dystrophy | alpha7betagal myoblasts, beta-gal FDG fluorescence, 48 h | Potency, µM (titrated, usually from 38.3 µM), inactives show top-dose activation, most hits filed as activators | actives 0.064% (n = 350,000) | AID 624291;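 also: potency is read from the fitted curve at half-maximal effect; 100% = response of the positive control SU9516; nearly all actives have a fitted effect of over 60% in size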
#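 alpha7betagal+/- myoblasts (passage 13, 250/well) treated 48 h at 37C with compounds at 1:260 dilution of DMSO stock. Lysed, then beta-galactosidase activity read as FDG fluorescence (ex 480/em 540) after 30 min, with pre-read for autofluorescence.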
# PKM2 act – increases activity of human pyruvate kinase M2 | actives 0.34% (n = 260,000) | P14618 | purified PKM2, Kinase-Glo ATP luminescence, activation; response scale: 0% is enzyme alone, no compound | Potency, µM (series often up to 57.5 µM), without a hit: top-dose activation, usual class: activators | AID 1631; also: potency is read from the fitted curve at half-maximal effect; % is scaled to controls: 0 for no effect and ±100 for the full control effect; nearly all actives have a fitted effect of over 55% in size
#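 Purified hPK-M2 (>95%) run at intermediate activity with 0.1 mM ADP and 0.5 mM PEP in 50 mM imidazole pH 7.2, KCl, MgCl2; 1 h room temperature. ATP formed read by Kinase-Glo luminescence; normalized to uninhibited and no-enzyme controls.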
# Anesthetic bind – candidate novel general anesthetic via apoferritin binding. P02791. apoferritin/1-aminoanthracene competitive binding, fluorescence. Potency, µM (doses to about 77.5 µM), inactives show at the top dose activity change, negative = displacement, most hits filed as inhibitors. actives 0.074% (n = 350,000); also: potency is read from the fitted curve at half-maximal effect; % is scaled to controls: 0 for no effect and ±100 for the full control effect; nearly all actives have a fitted effect of over 20% in size
# Target sequence (P02791 2-175 limits assumed): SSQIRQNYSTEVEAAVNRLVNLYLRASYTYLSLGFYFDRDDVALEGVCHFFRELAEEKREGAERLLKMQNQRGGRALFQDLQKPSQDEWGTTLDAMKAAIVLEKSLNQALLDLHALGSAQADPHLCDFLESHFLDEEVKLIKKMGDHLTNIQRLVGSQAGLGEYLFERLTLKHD
#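 Horse-spleen apoferritin (10 uM) was mixed with 50% saturated 1-aminoanthracene in PBS, exposed to compounds for 10 min at room temperature, and read for fluorescence (ex 380 nm, em 535 nm). Competitive displacement was fitted with a four-parameter Hill equation.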
# IL-2 act – activates IL-2 in a cell-based reporter assay; IL-2 activation reporter assay, cell-based qHTS; stimulated with anti-CD3/CD4/CD28 beads; in transgenic mouse T cells; actives 0.065% (n = 360,000); activation, % (series mostly up to about 46 µM); AID 652025; in the data active = activation above about 50%; inconclusive = mostly about 30% to 49%; also: 0% is about no effect
#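 First, unstimulated transgenic mouse T cells were exposed to compound for 60 min. Next, anti-CD3/anti-CD4-coated beads with anti-CD28 were added. Finally, after 18 h at 37 degrees C, EGFP and DsRed were imaged.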
# BRCA1 expr act – increases BRCA1 expression; MCF7-BRCA1-FFLuc reporter, luminescence, 48 h; response scale: scaled: vehicle 0%, 10 µM genistein 100%; Potency, µM (highest dose often 46.1 µM), without a hit: at the top dose activation, hits mostly activators; actives 1.1% (n = 380,000); AID 624202; also: potency is read from the fitted curve at half-maximal effect; nearly all actives have a fitted effect of over 80% in size
#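 Luminescence from a BRCA1-driven firefly luciferase in MCF7 cells was read after 48 h compound exposure at 37 C. Data normalized against DMSO and a 10microM genistein activation control, then curve-fitted across the titration.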
# Starred values were filed as active, the others as inactive; ? = inconclusive; . = not tested or not shown; [ ] = another dose, or the depositor's remark. Unless noted, calls follow the shape of the dose curve; as a rule, active = well fitted curve in the direction sought with a large enough effect; inconclusive = small, poorly fitted or top-dose-only effect, or another doubt; inactive = no such curve, though single readings can be large; an effect the other way counts as inactive or inconclusive.
SMILES,Integrin act MD,PKM2 act,Anesthetic bind,IL-2 act,BRCA1 expr act
COC(=O)c1ccc(NC(=O)c2c(NCc3cccc(F)c3)sc3c2CCCC3)cc1,.,.,-5%,.,.
C[C@H]1Cc2c(-c3ccccc3)nc3c(c2CO1)CN(C(=O)NCCc1c[nH]c2ccccc12)CC3,.,-5%[11.5 µM],.,.,.
COc1ccc(-c2cc3ccc(OCC(C)=O)cc3oc2=O)cc1OC,-6%,3%[0.46 µM],-2%,-2,10µM*
N#CC1=C(N)Oc2cc(O)ccc2C1c1cccnc1 (stereo not given),-29%,9%,-2%,-1,-16%
COc1ccccc1CNC(=O)Cn1c(=O)oc2cc(S(=O)(=O)NCc3ccccc3)ccc21,.,.,0%,.,.
Cn1c(NNC(=O)CCC2CCCCC2)cc(=O)n(C)c1=O,21%,0%,-6%,-1,-27%
COc1ccc(CCNC(=O)Cc2ccc(OCc3ccccc3)c(OC)c2[N+](=O)[O-])cc1OCc1ccccc1,-29%,2%,35µM*,-7,-46%
Fc1cccc2sc(N3CCCCC3)nc12,10%,-7%,-8%,0,13µM*
CCOC(=O)c1ccc(NC(=O)CSc2nccn2-c2cc(C)cc(C)c2)cc1,.,.,3%,.,-7%
COc1ccc2c(CC(=O)N3CCN(S(=O)(=O)c4cccs4)CC3)coc2c1,-26%,22µM*,-8%,-2,-8%
CC(C)C[C@H](NC(=O)[C@H](CO)NC(=O)CNC(=O)[C@H](CCCCN)NC(=O)[C@H](CCCN=C(N)N)NC(=O)[C@H](C)NC(=O)[C@H](Cc1ccccc1)NC(=O)[C@@H](N)CCCN=C(N)N)C(=O)N[C@@H](CCCN=C(N)N)C(=O)N[C@@H](CCC(N)=O)C(=O)N[C@@H](CCCCN)C(=O)N[C@@H](CC(N)=O)C(=O)N[C@H](C(=O)O)C(C)C,.,.,-7%,.,.
COc1ccc(/C=C/C(=O)Nc2cccc(S(=O)(=O)NC3=NCCCCC3)c2)cc1,-7%,-2%,-2%,0,7.9µM*
c1ccn2cc(CSC3=NCCS3)nc2c1,13%,9%,-11%,1,6.3µM*
CCOc1cccc(C(=O)NC(=S)Nc2ccccc2)c1,-16%,-12%,-12%,0,11µM*
Cc1ccc(-n2ncc3c(NCc4cccnc4)ncnc32)cc1C,1%,1%[0.46 µM],4%,-3,1µM*
O=C(Nc1nccs1)c1ccc2sc([C@H]3C[C@H](O)[C@@H](CO)O3)nc2c1,.,.,.,0,13µM*
CCN(Cc1ccccc1)C(=O)c1oc2ccc(C)cc2c1C,-12%,-1%[11.5 µM],-2%,-1,6%
O=C(Nc1ccc(-c2cnco2)cc1)c1ccccc1,-10%,?,5%,0,2.8µM*
COc1ccc(COC(=O)N/N=C2/C[C@@H](O)[C@@H](O)[C@@H]3[C@@H]4C(=O)N(c5cccc(Oc6ccccc6)c5)C(=O)[C@H]4CC[C@@H]23)cc1,.,.,-15%[15.3 µM],.,.
Cc1cccc(NC(=O)c2ccc(OC3CSC3)cc2)c1,-10%,-5%,-19%,0,11µM*
CCOc1ccccc1-c1nnc2n1N=C(c1cc(OC)cc(OC)c1)CS2,.,.,-21%,.,.
O=C(O)c1ccc(-c2ccc(OS(=O)(=O)c3ccccc3F)cc2)cc1,-13%,-1%,4%,-1,13µM*
Cc1cccc(/C(N)=N/OC(=O)CCc2ccccc2)c1,9%,5%,?,0,13µM*
O=C(CSc1nnc(-c2cccnc2)o1)Nc1cccc(F)c1,11%,.,.,-1,10µM*
Cc1ccc(/C=C2/NC(=O)N(Cc3ccccc3F)C2=O)o1,-20%,3.5µM*,-4%,-3,-22%
SMILES,Integrin act MD,PKM2 act,Anesthetic bind,IL-2 act,BRCA1 expr act
CCCN1CNc2c(c(=O)[nH]c(=S)n2CCC(C)C)C1,.,.,.,.,18%
CC(C)n1cnc2cc(NCc3ccccc3O)ccc21,7%,25%,-9%,-1,33%
COc1ccc(S(=O)(=O)N(NC2=NS(=O)(=O)c3ccccc32)C(=O)C(C)C)cc1,2.5µM*,3%,2%,1,18%
O=C(Nc1nnc(C2CCCO2)s1)c1ccc(Br)cc1 (stereo not given),-29%[7.66 µM],-1%,-1%,-1,11µM*
Cc1ccc(CC2CC(=O)N(Cc3ccco3)C2=O)cc1 (stereo not given),-5%,?,-23%,0,0%
CC(C)CCn1c(=O)[nH]c2ccccc21,-6%,0%,5%,-1,-13%
CN(c1ccc(C(=O)NCc2ccc3c(c2)OCO3)cc1)S(C)(=O)=O,14%,-3%,-6%,-2,8%
CCCCN1C(=O)/C(=C/C=C2\SCCN2C)SC1=S,-32%,1%,?,17,7.1µM*
